For 38 molecules, outcome and Potency results are on record in PubChem BioAssay (NCATS).

“And” between values parts separate entries of the source, which are not always exact repeats. Equal values may be shown once. Records with an inconclusive call do not appear. The source made the active and inactive calls. The call rests on the fitted dose curve; in most records, active means well fitted curve in the direction sought with a large enough effect; inconclusive means small, poorly fitted or top-dose-only effect, or another doubt; inactive means no such curve, though single readings can be large; an effect the other way counts as inactive or inconclusive.

Assay [1] can be described thus: ZIKV-mCherry secondary qHTS for Zika virus inhibitors (AID 1347158). Further: top concentration of the series differs between compounds. The note with it: Vero cells, ZIKV-mCherry infection imaging, 48-72 h; series mostly up to 49.2 µM. The method in brief:
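Compounds were tested in Vero monkey kidney cells infected with recombinant mCherry-expressing Zika virus at MOI 1 for 48-72 h at 37 °C. Fixed cells were nuclear-stained and imaged, and infection rate was taken as the fraction of mCherry-positive cells.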
On the technique in general: Quantitative high-throughput screening tests each substance at several concentrations.

The nature of assay [2]: Vero cells viability qHTS for Zika virus inhibitors (AID 1347167). The note with it: cytotoxicity counter-screen (Zika); series mostly up to 45.9 µM. The method in brief:
(§1)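 To flag cytotoxic protease inhibitors, viability is measured by ATP-dependent luminescence (CellTiter Glo) after cells attached overnight receive compound for 24 to 48 hours in DMEM with 4% FBS.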

Assay [3] in a line: HepG2 cells viability qHTS for Zika virus inhibitors (AID 1347168). The note with it: Zika counter-screen; series mostly up to 45.9 µM. The method in brief: as §1
A short description of assay [4]: Tertiary RLuc qRT-PCR qHTS assay for Zika virus inhibitors (AID 1347169). Further: nearly all actives have a fitted effect of over 55% in size. Further: potency means the concentration at half of the fitted maximal effect. The note with it: infected Vero cells, reporter luminescence, 48-72 h; series mostly up to 45.9 µM. The method in brief:
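Vero, 1,000 cells/well, o/n 37 C; cpd pinned in DMSO; ZIKV-RLuc Cambodian, MOI 1-2, 48-72 h 37 C; live-cell RLuc substrate, lum read at 1-1.5 h.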
(In general: Quantitative PCR measures a nucleic acid by following its amplification.)

The test system of assay [5] is Zika virus NS2B-NS3 protease (linked). The assay is described as follows: 384 well plate NINDS AMC confirmatory qHTS for Zika virus inhibitors (AID 1347163). Further: potency means the concentration at half of the fitted maximal effect; nearly all actives have a fitted effect of over 50% in size. The conditions noted are these: Recombinant NS2B-NS3 protease, Ac-VKTGKR-AMC fluorescence. The method in brief:
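Fluorescence at 355/460 nm was read after 25 minutes of cleavage of 30 microM Ac-VKTGKR-AMC at room temperature, in the dark. Before substrate addition, compounds (up to 1 mM final) sat ~15 minutes with 5, 30 or 60 nM linked protease. Signals were normalized to no-enzyme and no-inhibitor wells.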

For assay [6], the system named is Zika virus NS2B-NS3 protease (unlinked complex). The assay is described as follows: Primary screen GU Rhodamine qHTS for Zika virus inhibitors: Unlinked NS2B-NS3 protease assay (AID 1347159). Further: nearly all actives have a fitted effect of over 60% in size. Further: potency means the concentration at half of the fitted maximal effect. The note with it: Recombinant ZIKV NS2B-NS3 protease, Rhodamine110 substrate fluorescence; series mostly up to 107 µM. The method in brief:
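Unlinked NS2B/NS3, 25 nM; Rhod110 peptide, 1.5 microM; compounds, up to 114 microM. Reaction run 15 min at RT in 10 mM Tris-HCl pH 8.0, 0.01% Tween 20; kinetic fluorescence change fitted with a 4-parameter Hill model.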

The subject of assay [7] is Zika virus NS2B-NS3 protease (linked construct). The assay is described as follows: Primary screen NINDS Rhodamine qHTS for Zika virus inhibitors (AID 1347160). Further: nearly all actives have a fitted effect of over 55% in size. Further: potency means the concentration at half of the fitted maximal effect. The conditions noted are these: purified NS2B-NS3 protease, Rhodamine110 substrate fluorescence; series mostly up to 57.1 µM. The method in brief: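 Single-chain NS2B-NS3 protease, 25 nM, pH 8.0; compounds preincubated 15 min. Activity: Rhodamine110 release from 1.5 microM substrate over 15 min, room temperature, data fitted to 4-parameter Hill.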

Assay [8] addresses Lysine-specific demethylase 5B (Homo sapiens) (UniProt Q9UGL1). Put plainly: Optimization screen for KDM5B Histone Demethylases FDH coupled qHTS against the LOPAC library (AID 1347166). The note with it: KDM5B demethylation, FDH-coupled NADH fluorescence (FDH is formaldehyde dehydrogenase); series mostly up to 57.5 µM. The method in brief:
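KDM5BDeltaAP (200nM final) in 50mM HEPES pH 7.5, 0.01% Tween-20 was preincubated with compound for 10 min at room temperature. A substrate mix of 12.5uM H3K4Me3, 25uM a-ketoglutarate, ascorbate, Fe2+, NAD+ and formaldehyde dehydrogenase was then added. NADH fluorescence (340/450 nm) was read initially and after 30 min.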

The nature of assay [9]: Confirmatory screen NINDS Rhodamine qHTS for Zika virus inhibitors (AID 1347161). Further: nearly all actives have a fitted effect of over 60% in size. Further: potency means the concentration at half of the fitted maximal effect. The conditions noted are these: purified enzyme assay, Rhodamine110 substrate fluorescence, 15 min; series mostly up to 114 µM. In a few lines:
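Purified linked NS2B-NS3 protease (NS2B hydrophilic domain joined to NS3 protease by flexible linker), 25 nM in 10 mM Tris-HCl pH 8.0, 0.01% Tween 20. Compounds titrated, 15 min preincubation at room temperature; 1.5 microM Rhodamine110 substrate, FITC fluorescence change over 15 min.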

In assay [10] the test system is Zika virus NS2B-NS3 protease (linked construct). Put plainly: 384 well plate NINDS Rhodamine confirmatory qHTS for Zika virus inhibitors (AID 1347164). Further: nearly all actives have a fitted effect of over 65% in size. Further: potency means the concentration at half of the fitted maximal effect. The conditions noted are these: rhodamine-110 peptide substrate fluorescence; series mostly up to 100 µM. The method in brief: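 Enzyme (final 5/30/60 nM) + cpd (DMSO), ~15 min; add Ac-LKRR-Rd 10 microM final; 25 min RT, dark; FI ex 485/em 538; normalized to no-enzyme, no-inhibitor ctrls; aprotinin intraplate ctrl.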

Lysine-specific demethylase 5B (Homo sapiens), sequence (Q9UGL1 whole entry, looked up): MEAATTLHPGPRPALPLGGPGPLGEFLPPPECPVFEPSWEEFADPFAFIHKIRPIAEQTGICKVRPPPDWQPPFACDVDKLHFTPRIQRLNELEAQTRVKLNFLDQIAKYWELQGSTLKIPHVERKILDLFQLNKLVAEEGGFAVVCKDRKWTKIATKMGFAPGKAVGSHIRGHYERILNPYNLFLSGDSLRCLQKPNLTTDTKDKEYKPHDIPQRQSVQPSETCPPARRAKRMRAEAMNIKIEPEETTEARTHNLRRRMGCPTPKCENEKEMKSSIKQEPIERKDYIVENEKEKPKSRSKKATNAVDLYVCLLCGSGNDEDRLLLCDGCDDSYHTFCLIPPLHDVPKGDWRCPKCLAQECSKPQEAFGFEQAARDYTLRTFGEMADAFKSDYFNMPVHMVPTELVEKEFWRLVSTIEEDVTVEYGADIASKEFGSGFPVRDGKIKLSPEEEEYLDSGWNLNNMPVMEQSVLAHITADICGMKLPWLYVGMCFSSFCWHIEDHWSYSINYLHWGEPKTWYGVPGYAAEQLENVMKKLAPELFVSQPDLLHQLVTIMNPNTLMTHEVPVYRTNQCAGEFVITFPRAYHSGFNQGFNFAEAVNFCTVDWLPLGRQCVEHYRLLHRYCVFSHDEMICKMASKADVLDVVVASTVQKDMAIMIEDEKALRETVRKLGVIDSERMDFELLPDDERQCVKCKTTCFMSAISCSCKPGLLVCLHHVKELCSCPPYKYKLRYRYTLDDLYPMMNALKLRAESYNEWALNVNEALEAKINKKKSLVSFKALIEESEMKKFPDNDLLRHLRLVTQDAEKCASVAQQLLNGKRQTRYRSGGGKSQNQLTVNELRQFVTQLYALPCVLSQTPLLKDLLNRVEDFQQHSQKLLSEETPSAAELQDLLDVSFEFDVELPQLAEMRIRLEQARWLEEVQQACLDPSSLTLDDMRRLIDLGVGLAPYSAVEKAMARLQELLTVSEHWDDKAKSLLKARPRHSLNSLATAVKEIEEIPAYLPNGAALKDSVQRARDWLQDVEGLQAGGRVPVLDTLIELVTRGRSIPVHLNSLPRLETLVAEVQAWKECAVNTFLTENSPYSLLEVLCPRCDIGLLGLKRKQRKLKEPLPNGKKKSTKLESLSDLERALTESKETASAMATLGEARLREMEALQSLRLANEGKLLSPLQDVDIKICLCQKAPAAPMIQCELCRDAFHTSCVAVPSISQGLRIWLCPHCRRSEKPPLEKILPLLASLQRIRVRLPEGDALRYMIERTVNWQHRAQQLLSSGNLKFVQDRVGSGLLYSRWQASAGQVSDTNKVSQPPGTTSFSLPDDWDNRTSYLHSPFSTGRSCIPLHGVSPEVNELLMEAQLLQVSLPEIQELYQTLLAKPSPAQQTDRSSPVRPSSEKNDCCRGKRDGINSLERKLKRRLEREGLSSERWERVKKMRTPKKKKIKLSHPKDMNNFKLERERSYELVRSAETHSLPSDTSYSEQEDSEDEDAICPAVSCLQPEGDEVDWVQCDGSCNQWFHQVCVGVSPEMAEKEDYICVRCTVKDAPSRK

Consider `C[C@H](NC(=O)C(=O)Nc1ccccc1C(C)(C)C)C(=O)N[C@@H](CC(=O)O)C(=O)COc1c(F)c(F)cc(F)c1F`, for which the molecule was classed as inactive in [1] and in assay [3]. The Potency entry in [2] and in assay [4] was “inactive” in each case.
Turning to `O=c1cc(-c2ccccc2)oc2cc(O)c(O)c(O)c12`, the call in assay [1] and in assay [3] was inactive. Moreover, the Potency in [5] is 141 µM (active). For the same molecule, the Potency result in [2] and in assay [4] was “inactive” throughout.
Take `COc1cc(N2CCC(N3CCN(C)CC3)CC2)ccc1Nc1ncc(Cl)c(Nc2ccccc2S(=O)(=O)C(C)C)n1`: the Potency result in assay [6] and in assay [7] was “inactive” each time.
For the molecule `CC(=O)O[C@]1(C(C)=O)CC[C@H]2[C@@H]3C=C(Cl)C4=CC(=O)[C@@H]5C[C@@H]5[C@]4(C)[C@H]3CC[C@@]21C`, the Potency result in [6] and in assay [7] was “inactive” each time. Besides, the outcome in assay [8] was inactive.
Consider `COCCOC(=O)C1=C(C)NC2=C(C(=O)CC(c3ccccc3OC)C2)C1c1cccc(O)c1` (centres undefined), for which the Potency entry in [6] and in assay [7] was “inactive” throughout.
In the case of `CC(C)NCC(O)COc1cccc2[nH]ccc12` (centres undefined), the Potency result in assay [6] and in assay [7] was “inactive” throughout. For the same molecule, the molecule was classed as inactive in assay [8].
As for `CC(C)(C)OC(=O)N[C@H]1CCCCCC=C[C@@H]2C[C@@]2(C(=O)NS(=O)(=O)C2CC2)NC(=O)[C@@H]2C[C@@H](OC(=O)N3Cc4cccc(F)c4C3)CN2C1=O`, the Potency is 35.5 µM (active) in assay [6] and 49.4 µM (active) in assay [9]. Also, the Potency entry in [7] is “inactive”.
With `CN(C)CCC(c1ccccc1)c1ccccn1` (centres undefined), the Potency result in assay [6] and in assay [7] was “inactive” each time. Moreover, the outcome in assay [8] was inactive.
`CN1CCN(CCOc2cc(OC3CCOCC3)c3c(Nc4c(Cl)ccc5c4OCO5)ncnc3c2)CC1`: the Potency entry in [6] and in assay [7] was “inactive” throughout.
Turning to `O=C(Nc1ccccc1-c1cn2c(CN3CCNCC3)csc2n1)c1cnc2ccccc2n1`, the Potency result in [6] and in [7] was “inactive” throughout.
`Clc1ccc(Cn2c(CN3CCCC3)nc3ccccc32)cc1`: the Potency entry in [6] and in [7] was “inactive” in each case. The molecule was classed as inactive in [8].
On to `CCCNC(=O)NS(=O)(=O)c1ccc(Cl)cc1`, for which the Potency entry in assay [6] and in [7] was “inactive” in each case. The result in assay [8] was inactive.
`CC(C)(C)NC(=O)Nc1cccc(Nc2ncc(F)c(NC(C)(C)CO)n2)c1`: the Potency result in assay [6] and in [7] was “inactive” throughout.
`NC(=O)c1cccc2[nH]c(-c3ccc([C@H]4CCCN4)cc3F)nc12`: the Potency entry in [6], in assay [7], in [9], in assay [2] and in assay [4] was “inactive” each time. In addition, the call in [3] was inactive.
For `COc1ccc(Cc2ccc(NC(N)=O)cc2)cc1-c1cccc(Cl)c1`, the Potency entry in assay [6] and in assay [7] was “inactive” each time.
For the molecule `Cn1c(N2CCCCS2(=O)=O)nc(C(=O)NCc2ccc(F)cc2)c(O)c1=O`, the Potency entry in assay [6] and in [7] was “inactive” throughout.
As to `COC(=O)[C@@H]1[C@H]2C[C@H]3c4[nH]c5ccccc5c4CCN3C[C@@H]2CC[C@@H]1O`, the Potency entry in [6] and in [7] was “inactive” in each case. Further, the outcome in assay [8] was inactive.
In the case of `O=C(NC1CCOCC1)c1ccc(-c2cc(-c3cn[nH]c3-c3ccccn3)ccn2)cc1`, the Potency entry in assay [6] and in assay [7] was “inactive” each time.
`CC(=O)CCCCn1c(=O)c2c(ncn2C)n(C)c1=O`: the Potency result in [6] and in [7] was “inactive” in each case. For the same molecule, in assay [8], the molecule was called inactive.
With `CN(C[C@@H]1COCCO1)S(=O)(=O)Nc1ccc2ccc3ncc(-c4cnn(C)c4)cc3c(=O)c2c1`, the Potency entry in assay [6] and in assay [7] was “inactive” in each case.
As to `CC(C)C(=O)Nc1ncc(-c2cc(C(F)F)nn2-c2c(Cl)cccc2Cl)s1`, the Potency result in [6] and in assay [7] was “inactive” throughout.
As to `CC(=O)Nc1ccc([C@H](C)C(=O)Nc2ncc(C(C)C)s2)cc1`, the Potency entry in assay [6], in assay [7] and in assay [2] was “inactive” throughout. Besides, the Potency was 112 µM (active) in assay [5] and 1.04 µM (active) in assay [4]. Besides, the molecule was called inactive in assay [3].
In the case of `CCN1CCC[C@H]1CNC(=O)c1cc(S(N)(=O)=O)ccc1OC`, the Potency entry in assay [6] and in assay [7] was “inactive” each time. Moreover, the molecule was called inactive in assay [8].
As for `Cc1c(NC(=O)c2ccc(C(C)(C)C)cc2)cccc1-c1cn(C)c(=O)c(Nc2ccc(C(=O)N3CCOCC3)cc2)n1`, the Potency entry in [6] and in assay [7] was “inactive” in each case.
On to `CS(=O)c1ccc(-c2nc(-c3ccc(F)cc3)c(-c3ccncc3)[nH]2)cc1` (centres undefined), for which the Potency entry in [6], in assay [7], in assay [9] and in assay [2] was “inactive” throughout. Moreover, the outcome in assay [3] was inactive.
On to `CC1(C)CCC(CN2CCN(c3ccc(C(=O)NS(=O)(=O)c4ccc(NCC5CCOCC5)c([N+](=O)[O-])c4)c(Oc4cnc5[nH]ccc5c4)c3)CC2)=C(c2ccc(Cl)cc2)C1`, for which the Potency in assay [6] is 2.24 µM (active); in assay [7], 3.98 µM (active); in assay [9], 1.24 µM (active) and 857 nM (active); in assay [5] it was 31.6 µM (active); in assay [4], 5.72 µM (active). In addition, in [10], the Potency entry is “inactive”. Also, the molecule was classed as inactive in [3].
Regarding `CC(C)(C)Cn1c(N)nc2ccc(-c3[nH]c(C(C)(C)C)nc3-c3ccc(F)cc3)nc21`, the Potency result in [6] and in [7] was “inactive” throughout.
In the case of `CNC1CCC(N(Cc2cccc(-c3ccncc3)c2)C(=O)c2sc3c(F)ccc(F)c3c2Cl)CC1` (centres undefined), the Potency result in assay [6] and in assay [7] was “inactive” in each case.
As for `CC(C)n1nc(-c2ccc3oc(N)nc3c2)c2c(N)ncnc21`, the Potency entry in assay [6] and in assay [7] was “inactive” each time.
Turning to `COc1ccccc1N1CCN(CCCNc2cc(=O)n(C)c(=O)n2C)CC1`, the Potency entry in assay [6] and in assay [7] was “inactive” each time. The call in [8] was inactive.
Turning to `COc1ccc2c(Oc3ccc(NC(=O)c4c(C)n(CC(C)(C)O)n(-c5ccccc5)c4=O)cc3F)ccnc2c1`, the Potency entry in [6] and in assay [7] was “inactive” in each case.
Turning to `CN[C@@H](C)C(=O)N[C@H]1CN(C(=O)CC(C)C)CC[C@H]2CC[C@@H](C(=O)NC(c3ccccc3)c3ccccc3)N2C1=O`, the Potency entry in [6] and in assay [7] was “inactive” each time.
Turning to `NC(=O)c1cccc(-c2cc(Nc3ccc(OC(F)(F)F)cc3)ncn2)c1`, the Potency result in assay [6] and in [7] was “inactive” throughout.
For `CC(C)[C@H](CO)Nc1nc(Nc2ccc(C(=O)O)c(Cl)c2)c2ncn(C(C)C)c2n1`, the Potency result in [6] and in assay [7] was “inactive” in each case.
For `Cc1ccc(Nc2cc(-c3cccc(N4C(=O)c5ccccc5C4=O)c3)ncn2)cc1NS(C)(=O)=O`, the Potency in [6] is 50.1 µM (active). For the same molecule, the Potency result in assay [7] was “inactive”.
Take `Cc1cc(OCCCc2c(C(=O)O)n(Cc3cccnc3)c3c(-c4c(COc5ccc(N6CCN([S+](C)(=O)[O-])CC6)cc5)nn(C)c4C)cccc23)cc(C)c1Cl`: in assay [5], the Potency is 31.6 µM (active).
As to `CN(C)c1cc(NC(=O)CNC(C)(C)C)c(O)c2c1C[C@@H]1C[C@H]3[C@H](N(C)C)C(=O)C(C(N)=O)=C(O)[C@@]3(O)C(=O)C1=C2O`, the Potency result in [10] was “inactive”.
Regarding `NC(=O)c1ccc2nc(-c3ccc(Oc4ccc(Cl)cc4)cc3)[nH]c2c1`, the Potency in assay [10] was 251 µM (active).
